Results published in PubChem BioAssay (NCI).
Compounds without any hit were thinned out: in the full panel of roughly 83,000, 20% have a hit.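 Cell lines were cultured in 96-well plates, exposed to a single compound concentration, and assessed for percent growth 48 hours later.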 Active and inactive are the calls of the source. The calls were made as follows: active = growth percent below 10; inactive = the rest.

Assays:
Assay in all cases: NCI-60 one-dose screen, 48 h (100 = growth as untreated, 0 = no growth, -100 = all killed)
SK-MEL-2 melanoma = conditions: 10 µM unless noted
EKVX NSCLC = conditions: 10 µM unless noted
SN12C renal = conditions: 10 µM unless noted
UO-31 renal = conditions: 10 µM unless noted
TK-10 renal = conditions: 10 µM unless noted
ACHN renal = conditions: 10 µM unless noted
CAKI-1 renal = conditions: 10 µM unless noted
A498 renal = conditions: 10 µM unless noted
CCRF-CEM leukemia = conditions: 10 µM unless noted
MOLT-4 leukemia = conditions: 10 µM unless noted
SR leukemia = conditions: 10 µM unless noted
RPMI-8226 leukemia = conditions: 10 µM unless noted
OVCAR-8 ovarian = conditions: 10 µM unless noted
OVCAR-5 ovarian = conditions: 10 µM unless noted
OVCAR-4 ovarian = conditions: 10 µM
SK-OV-3 ovarian = conditions: 10 µM unless noted
IGROV1 ovarian = conditions: 10 µM unless noted
OVCAR-3 ovarian = conditions: 10 µM unless noted
HS 578T breast = conditions: 10 µM unless noted
NCI/ADR-RES ovarian = conditions: 10 µM unless noted

Measured: growth

CCC(C)[C@H](NC(=O)NC(=O)NC(=O)CI)C(=O)OC (stereo partly specified)
active: UO-31 renal -21.3% | CAKI-1 renal -59.6% | CCRF-CEM leukemia -46.2% | MOLT-4 leukemia -16.7% | SR leukemia -40.7% | OVCAR-3 ovarian -39.5%
inactive: SK-MEL-2 melanoma 86.1% | EKVX NSCLC 102% | SN12C renal 89.3% | TK-10 renal 91.8% | ACHN renal 57.3% | A498 renal 89.1% | RPMI-8226 leukemia 61.9% | OVCAR-8 ovarian 88.1% | OVCAR-5 ovarian 94.3% | OVCAR-4 ovarian 63.6% | SK-OV-3 ovarian 88.4% | IGROV1 ovarian 80.7% | HS 578T breast 84.9% | NCI/ADR-RES ovarian 98.4%

COc1ccc(N(c2nc(-c3ccc([N+](=O)[O-])cc3)cs2)C(C)C)cc1
inactive: SK-MEL-2 melanoma 92.1% | EKVX NSCLC 65.8% | SN12C renal 91.4% | UO-31 renal 69.3% | TK-10 renal 88.9% | ACHN renal 89% | CAKI-1 renal 62.6% | A498 renal 59.5% | CCRF-CEM leukemia 62.5% | MOLT-4 leukemia 68.5% | SR leukemia 66.5% | RPMI-8226 leukemia 52.7% | OVCAR-8 ovarian 89.6% | OVCAR-5 ovarian 109% | OVCAR-4 ovarian 70% | SK-OV-3 ovarian 81.7% | IGROV1 ovarian 80.4% | OVCAR-3 ovarian 81.1% | HS 578T breast 85% | NCI/ADR-RES ovarian 86.2%

CCN(CC)c1ccc(/C=C/C=C2\NC(=O)NC2=O)cc1
active: SK-MEL-2 melanoma -13.5% | TK-10 renal 8.35% | NCI/ADR-RES ovarian 3.98%
inactive: EKVX NSCLC 61.5% | SN12C renal 47.4% | UO-31 renal 36.4% | ACHN renal 47.2% | CAKI-1 renal 16.7% | A498 renal 22.4% | CCRF-CEM leukemia 40% | MOLT-4 leukemia 41.1% | SR leukemia 21.1% | RPMI-8226 leukemia 41% | OVCAR-8 ovarian 36% | OVCAR-5 ovarian 58.1% | OVCAR-4 ovarian 50.5% | SK-OV-3 ovarian 29.1% | IGROV1 ovarian 49.7% | OVCAR-3 ovarian 25.5% | HS 578T breast 50.4%

O=C1C(Cl)=C(Nc2ccc3cn[nH]c3c2)C(=O)c2ccccc21
inactive: TK-10 renal 19.8% | ACHN renal 41.1% | A498 renal 93% | SK-OV-3 ovarian 87.2%
active: SK-MEL-2 melanoma -28.6% | EKVX NSCLC -64.7% | SN12C renal -42.9% | UO-31 renal -97.7% | CAKI-1 renal -94.4% | CCRF-CEM leukemia -43.8% | MOLT-4 leukemia -38.4% | SR leukemia -52% | RPMI-8226 leukemia -54.7% | OVCAR-8 ovarian -58.2% | OVCAR-5 ovarian -37.9% | OVCAR-4 ovarian -98.9% | IGROV1 ovarian -83.5% | OVCAR-3 ovarian -100% | HS 578T breast -50.4% | NCI/ADR-RES ovarian -67.5%

COc1cc2c(c(Br)c1N)-c1cc(Br)c(N)cc1C2=O
inactive: SK-MEL-2 melanoma 108% | EKVX NSCLC 34.8% | SN12C renal 39.9% | UO-31 renal 51.7% | TK-10 renal 27.2% | ACHN renal 57.6% | CAKI-1 renal 74.3% | A498 renal 61.7% | CCRF-CEM leukemia 86% | MOLT-4 leukemia 97.2% | SR leukemia 47.2% | RPMI-8226 leukemia 85.9% | OVCAR-8 ovarian 29.1% | OVCAR-5 ovarian 16.3% | OVCAR-4 ovarian 22.2% | SK-OV-3 ovarian 74.5% | IGROV1 ovarian 31.9% | OVCAR-3 ovarian 83.4% | HS 578T breast 38.1% | NCI/ADR-RES ovarian 47.8%

Cc1cc(C)nc(SCC(=O)Nc2cccc(N=Cc3ccccc3O)c2)n1
inactive: SK-MEL-2 melanoma 114% | EKVX NSCLC 97.9% | SN12C renal 96.5% | UO-31 renal 76.7% | TK-10 renal 106% | ACHN renal 99.2% | CAKI-1 renal 81.4% | A498 renal 82.5% | CCRF-CEM leukemia 88.6% | MOLT-4 leukemia 98.9% | SR leukemia 109% | RPMI-8226 leukemia 96.9% | OVCAR-8 ovarian 103% | OVCAR-5 ovarian 100% | OVCAR-4 ovarian 86.1% | SK-OV-3 ovarian 94.5% | IGROV1 ovarian 108% | OVCAR-3 ovarian 105% | HS 578T breast 97.2% | NCI/ADR-RES ovarian 100%

CCN(CC)c1cc(N)c(Cc2c(N)cc(N(CC)CC)cc2Cl)c(Cl)c1
active: RPMI-8226 leukemia 3.27%
inactive: SK-MEL-2 melanoma 41.6% | EKVX NSCLC 31.9% | SN12C renal 21.8% | UO-31 renal 68.5% | TK-10 renal 82.1% | ACHN renal 80.2% | CAKI-1 renal 65.7% | A498 renal 76.7% | CCRF-CEM leukemia 51.5% | MOLT-4 leukemia 40.8% | SR leukemia 34.8% | OVCAR-8 ovarian 37.3% | OVCAR-5 ovarian 92.3% | OVCAR-4 ovarian 23.8% | SK-OV-3 ovarian 49.8% | IGROV1 ovarian 54.7% | OVCAR-3 ovarian 47.2% | HS 578T breast 56% | NCI/ADR-RES ovarian 81.5%

O=C(CCN1CCCCC1)c1ccc2ccccc2c1
inactive: SK-MEL-2 melanoma 102% | EKVX NSCLC 112% | SN12C renal 96.7% | UO-31 renal 77.1% | TK-10 renal 94.5% | ACHN renal 116% | CAKI-1 renal 98.1% | A498 renal 93.5% | CCRF-CEM leukemia 92.3% | MOLT-4 leukemia 108% | SR leukemia 103% | RPMI-8226 leukemia 77.5% | OVCAR-8 ovarian 99.9% | OVCAR-5 ovarian 117% | OVCAR-4 ovarian 114% | SK-OV-3 ovarian 105% | IGROV1 ovarian 104% | OVCAR-3 ovarian 98.6% | HS 578T breast 104% | NCI/ADR-RES ovarian 109%

CN(Cc1cccc(C(F)(F)F)c1)C(=O)[C@@H](CC(=O)N1CCC(N2CCCCC2)CC1)N1C(=O)[C@@H](N2C(=O)OC[C@@H]2c2ccccc2)[C@H]1/C=C/c1ccccc1
inactive: SK-MEL-2 melanoma 100% | EKVX NSCLC 89.9% | SN12C renal 82.6% | UO-31 renal 83.4% | TK-10 renal 93.6% | ACHN renal 100% | CAKI-1 renal 91.9% | A498 renal 63% | CCRF-CEM leukemia 90.6% | MOLT-4 leukemia 58.3% | SR leukemia 54.3% | RPMI-8226 leukemia 66.9% | OVCAR-8 ovarian 93.2% | OVCAR-5 ovarian 104% | OVCAR-4 ovarian 74.2% | SK-OV-3 ovarian 86.2% | IGROV1 ovarian 89.6% | OVCAR-3 ovarian 92.9% | HS 578T breast 61% | NCI/ADR-RES ovarian 99.2%

C[C@@H](NC(=O)[C@@H](CC(=O)N1CCC(N2CCCCC2)CC1)N1C(=O)[C@@H](N2C(=O)OC[C@@H]2c2ccccc2)[C@H]1/C=C/c1cccc(Cl)c1)c1ccccc1
active: SR leukemia -22.4%
inactive: SK-MEL-2 melanoma 96.8% | EKVX NSCLC 66.5% | SN12C renal 84.4% | UO-31 renal 58.9% | TK-10 renal 78.9% | ACHN renal 91.6% | CAKI-1 renal 69.7% | A498 renal 84.6% | CCRF-CEM leukemia 50.1% | MOLT-4 leukemia 26.7% | RPMI-8226 leukemia 54.7% | OVCAR-8 ovarian 86.8% | OVCAR-5 ovarian 115% | OVCAR-4 ovarian 78.6% | SK-OV-3 ovarian 86.7% | IGROV1 ovarian 86% | OVCAR-3 ovarian 74.4% | HS 578T breast 63.2% | NCI/ADR-RES ovarian 98%

COc1cc2c(cc1OC(C)=O)C(=O)CCCC2
inactive: SK-MEL-2 melanoma 99.3% | EKVX NSCLC 104% | SN12C renal 112% | UO-31 renal 88.4% | TK-10 renal 118% | ACHN renal 92.5% | CAKI-1 renal 73.8% | A498 renal 68.3% | CCRF-CEM leukemia 102% | MOLT-4 leukemia 115% | SR leukemia 121% | RPMI-8226 leukemia 109% | OVCAR-8 ovarian 98.3% | OVCAR-5 ovarian 103% | OVCAR-4 ovarian 95.1% | SK-OV-3 ovarian 117% | IGROV1 ovarian 78.8% | OVCAR-3 ovarian 114% | HS 578T breast 84.3% | NCI/ADR-RES ovarian 97.7%

COc1cc(C)cc2oc3oc(=O)c(-c4nc5ccccc5s4)cc3c(=O)c12
inactive: SK-MEL-2 melanoma 113% | EKVX NSCLC 105% | SN12C renal 98.4% | UO-31 renal 74.6% | TK-10 renal 101% | ACHN renal 100% | CAKI-1 renal 91.8% | A498 renal 85.1% | CCRF-CEM leukemia 107% | MOLT-4 leukemia 106% | SR leukemia 105% | RPMI-8226 leukemia 94.1% | OVCAR-8 ovarian 86.4% | OVCAR-5 ovarian 89.7% | OVCAR-4 ovarian 96.7% | SK-OV-3 ovarian 111% | IGROV1 ovarian 83.2% | OVCAR-3 ovarian 85.3% | NCI/ADR-RES ovarian 94.4%

O=c1[nH]cnc2c1ccn2C1OC(CO)C(O)C1O (stereo unspecified)
inactive: SK-MEL-2 melanoma 21.2% | EKVX NSCLC 79% | SN12C renal 63.1% | UO-31 renal 37.9% | TK-10 renal 52.7% | ACHN renal 27.8% | CAKI-1 renal 37.2% | A498 renal 57.5% | CCRF-CEM leukemia 64.1% | MOLT-4 leukemia 53.6% | SR leukemia 58.1% | RPMI-8226 leukemia 58% | OVCAR-8 ovarian 31.4% | OVCAR-5 ovarian 76.6% | OVCAR-4 ovarian 24.5% | SK-OV-3 ovarian 39.3% | IGROV1 ovarian 48.7% | OVCAR-3 ovarian 64.7% | HS 578T breast 74.6% | NCI/ADR-RES ovarian 31.1%

Cc1cc(-c2ccc(N=Nc3c(S(=O)(=O)O)cc4cc(S(=O)(=O)O)cc(N)c4c3O)c(C)c2)ccc1N=Nc1cc(S(=O)(=O)O)c2ccccc2c1O
inactive: SK-MEL-2 melanoma 111% | EKVX NSCLC 81.1% | SN12C renal 98.1% | UO-31 renal 73.1% | TK-10 renal 102% | ACHN renal 95.4% | CAKI-1 renal 78.9% | A498 renal 96.4% | CCRF-CEM leukemia 106% | MOLT-4 leukemia 102% | SR leukemia 106% | RPMI-8226 leukemia 98.5% | OVCAR-8 ovarian 96.6% | OVCAR-5 ovarian 86.8% | OVCAR-4 ovarian 105% | SK-OV-3 ovarian 93.4% | IGROV1 ovarian 95.8% | HS 578T breast 90.7% | NCI/ADR-RES ovarian 97.2%

C=C1C(=O)O[C@H]2[C@H]1CC/C(COC(=O)NCc1ccc(Cn3c(=O)sn(-c4ccc(Cl)cc4)c3=O)cc1)=C\CC[C@@]1(C)O[C@@H]21
active: CCRF-CEM leukemia 0.529% | RPMI-8226 leukemia 4.32%
inactive: SK-MEL-2 melanoma 88.2% | EKVX NSCLC 99.6% | SN12C renal 70.4% | UO-31 renal 57.7% | TK-10 renal 45% | ACHN renal 65.5% | CAKI-1 renal 61% | A498 renal 107% | MOLT-4 leukemia 23.2% | SR leukemia 72.3% | OVCAR-8 ovarian 84% | OVCAR-5 ovarian 93.2% | OVCAR-4 ovarian 54.2% | SK-OV-3 ovarian 107% | IGROV1 ovarian 54.4% | HS 578T breast 106% | NCI/ADR-RES ovarian 102%

COc1cc(C)cc2oc3oc(=N)c(C(=O)c4ccccc4)cc3c(=O)c12
inactive: SK-MEL-2 melanoma 114% | EKVX NSCLC 106% | SN12C renal 101% | UO-31 renal 79.3% | TK-10 renal 105% | ACHN renal 95.5% | CAKI-1 renal 91.6% | A498 renal 90.3% | CCRF-CEM leukemia 118% | MOLT-4 leukemia 98.1% | SR leukemia 94.5% | RPMI-8226 leukemia 116% | OVCAR-8 ovarian 105% | OVCAR-5 ovarian 95.2% | OVCAR-4 ovarian 105% | SK-OV-3 ovarian 120% | IGROV1 ovarian 93.9% | OVCAR-3 ovarian 101% | NCI/ADR-RES ovarian 106%
